The list is not random: actives were taken first. Their share in the collection is about 3.7%.
ANO1 block = TMEM16A chloride channel inhibitors, primary screen, cell-based, HTS | HEK293 TMEM16A/YFP iodide influx fluorescence, ionomycin | normalized B-score (activity score, 25-100; higher = stronger inhibition) at 10 µM | Anoctamin-1 (Mus musculus), Q8BHY3 | AID 588511, 2011 | 1.2% of 310,000 active;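 active = ratio plate-corrected score three or more library SD toward inhibition, starting fluorescence score within five deviations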;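 also: score derived from kinetic fluorescence span divided by baseline fluorescence per well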
GPR7 antag = GPR7 receptor antagonists, primary screen, cell-based, fluorescence, single concentration. Neuropeptides B/W receptor type 1 (Homo sapiens), P48145. GPR7-expressing cells, fluorescence antagonist assay. inhibition, % at 4.4 µM. 1.1% of 290,000 active; in the data active = inhibition above about 16%, passing the limit was not always enough;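 also: cells stimulated with the agonist NPW; 0% = agonist with vehicle and 100% = vehicle without agonist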
Kir21 block = inhibitors of mouse Kir2.1 inward-rectifier potassium channel; AID 1672, 2009; Inward rectifier potassium channel 2 (Mus musculus), P35561; HEK293-Kir2.1, FluxOR thallium flux fluorescence; stronger effect = lower value; B-score at 10 µM; 0.85% of 310,000 active;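 active = fluorescence ratio B-score at or below minus 3 SD of library scores, with starting-brightness B-score within 2 SD, cut at about -4.2 in these data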;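 also: channel flux triggered by added potassium and thallium sulfate stimulus; B-score of peak minus minimum fluorescence over baseline after thallium stimulus; more negative B-score means stronger Kir2.1 block with less thallium influx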
Target sequence (P35561 whole entry, looked up): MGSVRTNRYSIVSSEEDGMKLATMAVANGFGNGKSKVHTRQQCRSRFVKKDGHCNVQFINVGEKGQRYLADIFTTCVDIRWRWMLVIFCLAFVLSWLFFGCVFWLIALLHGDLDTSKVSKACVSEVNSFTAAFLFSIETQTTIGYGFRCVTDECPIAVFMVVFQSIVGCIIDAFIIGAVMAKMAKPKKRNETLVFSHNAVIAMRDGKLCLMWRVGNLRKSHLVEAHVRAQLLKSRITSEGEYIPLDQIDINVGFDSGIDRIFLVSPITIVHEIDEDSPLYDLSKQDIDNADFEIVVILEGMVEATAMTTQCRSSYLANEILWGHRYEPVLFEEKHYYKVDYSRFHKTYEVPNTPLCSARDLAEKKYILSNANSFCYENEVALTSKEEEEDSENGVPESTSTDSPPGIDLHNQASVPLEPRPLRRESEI
CHT block = inhibitors of human choline transporter CHT; B-score at 10 µM; AID 488975, 2010; CHT-expressing cells, membrane potential dye, choline response; stronger effect = lower value; High affinity choline transporter 1 (Homo sapiens), Q9GZV3; 0.86% of 310,000 active;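 active = B-score over 3 SD under the library average, and starting fluorescence ratio not unusually high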;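 also: choline stimulus applied at its EC90 after an EC20 pre-addition; B-score computed on integrated fluorescence ratio after choline addition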
ANO1 activ = TMEM16A chloride channel activators or potentiators, primary screen, cell-based, HTS | Anoctamin-1 (Mus musculus), Q8BHY3 | 0.3% of 340,000 active | AID 623877, 2012 | B-score at 10 µM | HEK293 TMEM16A/YFP-H148Q/I152L, iodide quench fluorescence; stronger effect = lower value;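 active = fluorescence-ratio B-score plate-corrected deviation score at least 3 library SD below zero, with starting fluorescence score within 5 deviations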;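 also: channel opened by trigger with iodide after compound preincubation; score built on the fluorescence ratio of max minus min over baseline; more negative score means more quench and so TMEM16A activation or potentiation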
CHT PAM = CHT positive allosteric modulators, primary screen, cell-based, membrane potential dye, choline EC20 | High affinity choline transporter 1 (Homo sapiens), Q9GZV3 | CHT-expressing cells; stronger effect = higher value; LV-AA mutant CHT in HEK293 cells | B-score at 10 µM | 0.49% of 310,000 active;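 active = initial fluorescence not abnormally high and integrated response B-score, plate-corrected, over 3 SD above library mean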
CHT act confirm = CHT activators, confirmation, cell-based, membrane potential dye, duplicate; shares compounds with CHT PAM; CHT-expressing cells, membrane potential dye fluorescence (FDSS); % of choline EC20–EC90 response window; HEK293 expressing CHT LV-AA mutant; choline added at its EC20; activation, % at 10 µM; 91% of 2,500 active;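 active = primary screen active, with duplicate mean activation above negative control mean plus 3 SD, cut at about 11% in these data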
HEK293 MP dye = membrane potential response in parental HEK293 cells, counter-screen for CHT activator project, cell-based, membrane potential dye; shares compounds with CHT PAM; membrane potential dye fluorescence (FDSS); measured after EC20 choline addition; ratio readout change at 10 µM, hits read low; 62% of 2,500 active; AID 623908, 2012;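 active = duplicate-averaged ratio beyond 3 SD from buffer wells, up or down, though filed actives are nearly all decreases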
An asterisk follows results filed as active.

What do the screens show for `O=C(CNC(=O)c1ccc(F)cc1)c1ccc(Cl)cc1`?
ANO1 block: inactive; GPR7 antag: 2.0; Kir21 block: 0.27; CHT block: inactive; ANO1 activ: inactive; CHT PAM: inactive

Results for COc1ccc(CN2CCc3c([nH]c4ccccc34)C2)c(OC)c1C ?
ANO1 block: inactive; GPR7 antag: 16.9; Kir21 block: -2.93; CHT block: inactive; ANO1 activ: inactive; CHT PAM: inactive; CHT act confirm: 32.1*; HEK293 MP dye: inactive

Results for Cc1cc(C)n2nc(C(=O)Nc3ccc(S(=O)(=O)N4CCCCC4)cc3)nc2n1 ?
ANO1 block: inactive; GPR7 antag: -0.9; Kir21 block: 1.3; CHT block: inactive; ANO1 activ: inactive; CHT PAM: inactive; CHT act confirm: 21.7*; HEK293 MP dye: -23.9*

How did CCCCn1c(N)c(N(CCOC)C(=O)COc2ccc(Cl)cc2)c(=O)[nH]c1=O do in these assays?
ANO1 block: inactive; GPR7 antag: -14.2; Kir21 block: -0.26; CHT block: inactive; ANO1 activ: inactive; CHT PAM: inactive

What do the screens show for `O=C(Nc1ccc(Cl)cc1)C1CCCN(c2ncnc3c2nc2n3CCCCC2)C1` (stereo unspecified)?
ANO1 block: inactive; GPR7 antag: -3.8; Kir21 block: -0.03; CHT block: inactive; ANO1 activ: inactive; CHT PAM: inactive

Results for COc1cc(-c2noc(C)c2/C=C/c2ccc(N)cc2)cc(OC)c1OC ?
ANO1 block: inactive; GPR7 antag: 17.4; Kir21 block: 1.63; CHT block: inactive; ANO1 activ: inactive; CHT PAM: 10.1*; CHT act confirm: 42.3*; HEK293 MP dye: inactive

What do the screens show for `Cc1nc2c(C)cccc2c2c1CCN2c1ccccc1F`?
ANO1 block: inactive; GPR7 antag: -2.4; Kir21 block: -0.67; CHT block: inactive; ANO1 activ: inactive; CHT PAM: inactive; CHT act confirm: 46.7*; HEK293 MP dye: -53.8*

What do the screens show for `Cc1ccc(S(=O)(=O)N2CCCCC2)cc1NC(=O)c1ccc(Cl)nc1`?
ANO1 activ: inactive

Results for O=[N+]([O-])c1ccc(/C=C/C2=NN(c3ccccc3)C(c3ccco3)C2)cc1 (stereo unspecified) ?
ANO1 block: inactive; GPR7 antag: 11.9; CHT block: inactive; ANO1 activ: inactive; CHT PAM: 14.8*; CHT act confirm: 51.1*; HEK293 MP dye: inactive

How did C(=N\Nc1nc2ccccc2[nH]1)/c1ccncc1 do in these assays?
ANO1 block: inactive; GPR7 antag: -9.0; Kir21 block: 0.22; CHT block: inactive; ANO1 activ: inactive; CHT PAM: inactive

Results for O=C(O)c1cccc(S(=O)(=O)N2CCN(C(c3ccccc3)c3ccccc3)CC2)c1 ?
ANO1 block: inactive; GPR7 antag: -9.2; Kir21 block: 1.28; CHT block: inactive; ANO1 activ: inactive; CHT PAM: inactive

Results for O=C1CCN(Cc2ccccc2)CCN1[C@H](COc1ccccc1)Cc1ccccc1 ?
ANO1 block: inactive; GPR7 antag: -5.5; Kir21 block: -0.44; CHT block: inactive; ANO1 activ: inactive; CHT PAM: 6.66*; CHT act confirm: 23.8*; HEK293 MP dye: inactive

How did Nc1c(C(=O)NCc2ccccc2)nnn1Cc1ccccc1 do in these assays?
ANO1 block: inactive; GPR7 antag: -7.5; Kir21 block: -1.42; CHT block: inactive; ANO1 activ: inactive; CHT PAM: inactive

What do the screens show for `COc1ccc(N2C(=O)/C(=C\c3ccco3)N=C2SCC(=O)N(C(C)C)C(C)C)cc1Cl`?
ANO1 block: inactive; GPR7 antag: -0.4; Kir21 block: 0.62; CHT block: inactive; ANO1 activ: inactive; CHT PAM: inactive; CHT act confirm: 12.6*; HEK293 MP dye: inactive

What do the screens show for `CCc1cccc(CC)c1-n1c(SCC(=O)N2CCc3ccccc3C2)nnc1-c1cccnc1`?
ANO1 block: inactive; GPR7 antag: 14.8; Kir21 block: -1.6; CHT block: inactive; ANO1 activ: inactive; CHT PAM: inactive; CHT act confirm: 7.7; HEK293 MP dye: inactive

What do the screens show for `COC(=O)c1cc(C)ccc1OCc1ccc([N+](=O)[O-])cc1`?
ANO1 block: inactive; GPR7 antag: 6.3; Kir21 block: 2; CHT block: inactive; ANO1 activ: inactive; CHT PAM: inactive

Results for O=C(NCc1ccccc1)c1c[nH]c2ccccc2c1=O ?
ANO1 block: inactive; GPR7 antag: -14.5; Kir21 block: -0.33; CHT block: inactive; ANO1 activ: inactive; CHT PAM: inactive

How did CCOC(=O)c1oc2ccc(CNCCO)c(Cl)c2c1C do in these assays?
ANO1 block: inactive; GPR7 antag: -10.3; Kir21 block: -0.55; CHT block: inactive; ANO1 activ: inactive; CHT PAM: 8.27*; CHT act confirm: 37.0*; HEK293 MP dye: -28.8*

How did CC1CCCCN1CCNC(=O)c1cc2c(=O)n(C)c3ccccc3c2n1C (stereo unspecified) do in these assays?
ANO1 block: inactive; GPR7 antag: -8.0; Kir21 block: 0.15; CHT block: inactive; ANO1 activ: inactive; CHT PAM: inactive; CHT act confirm: 29.7*; HEK293 MP dye: -20.8*

Results for Cc1cccc(C)c1OCC(=O)Nc1cccc(-c2nnc(-c3ccccc3)o2)c1 ?
ANO1 block: inactive; GPR7 antag: -6.4; Kir21 block: 1; CHT block: inactive; ANO1 activ: inactive; CHT PAM: inactive; CHT act confirm: 29.3*; HEK293 MP dye: inactive

What do the screens show for `O=C(COC(=O)/C=C/c1ccccc1[N+](=O)[O-])NNC(=O)c1ccc(F)cc1`?
ANO1 activ: inactive

Results for C=CCn1c(SCC(=O)Nc2ccc(N3CCOCC3)cc2)nc2ccccc2c1=O ?
ANO1 block: inactive; GPR7 antag: -3.4; Kir21 block: 1.96; CHT block: inactive; ANO1 activ: inactive; CHT PAM: inactive
